We go through 41 molecules from PubChem BioAssay AID1490 (National Center for Advancing Translational Sciences (NCATS), 2009).

“And” between values parts separate entries of the source, which are not always exact repeats. Equal values may be shown once. Screen size: about 310,000 compounds; about 11,000 (3.5%) were called active. Roughly 4% stayed inconclusive and do not appear here. This is one part of a sample in which actives are shown more often than they occur. Some compounds were tested as several samples or in several runs, with calls that do not always agree. Unmarked numbers belong to inactive results. Calls come from the whole dose curve; as a rule, active = well fitted inhibition curve with a large enough effect; inconclusive = small, poorly fitted or top-dose-only effect, or another doubt; inactive = no such curve, though single readings can be large or run the other way.
Potency is the fitted concentration of half-maximal effect.

The target of this test is 4'-phosphopantetheinyl transferase ffp (Bacillus subtilis) (UniProt Q9F4F7). Kind of test: qHTS Assay for Inhibitors of Bacillus subtilis Sfp phosphopantetheinyl transferase (PPTase).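 For largest response in the series, negative = inhibition: 0% = enzyme reaction without inhibitor and -100% = no enzyme wells.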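 Note: the enzyme is Sfp with the accession as filed and its product quenches rhodamine fluorescence.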 The note with it: Biochemical Sfp PPTase activity. An outline of the steps: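 With Hepes-Na pH 7.6 buffer containing 10 mM MgCl2, Sfp (15 nM) modified BHQ-2-YbbR (12.5 uM) using rhodamine-CoA (5 uM). Two reads 30 minutes apart at 525/598 nm yielded each well's rate.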
(In qHTS, concentration-response curves come from the screen itself.)
For `CC(=C1C(=O)c2ccccc2C1=O)N1CCN(CCN=Cc2c(O)n(C)c(=O)n(C)c2=O)CC1`, the largest response in the series, negative = inhibition was 10.2%.
The same measure, in the same setting: in the case of `C[C@H]1CC[C@@]2(NC1)O[C@@H]1C[C@H]3[C@@H]4CC=C5C[C@@H](O)CC[C@]5(C)[C@@H]4CC[C@]3(C)[C@@H]1[C@@H]2C` it was 7.1%; in that of `CC(C)(C)c1ccc(OC(=O)N2CCCCC2)cc1`, -1.08%.
As for `CC(C)(Cc1c[nH]c2ccc(Cl)cc12)NCCOc1ccccc1OCC1CC1`, the Potency was 35.5 µM (active) and the largest response in the series, negative = inhibition was -25.3%.
Regarding `Cc1cccc([C@H](C)c2cnc[nH]2)c1C`, the largest response in the series, negative = inhibition is 9.27%.
On the same count and under the same terms, in the case of `CC(C)Oc1cccc(C(=O)C2CCCN(C3CCOCC3)C2)c1` (configuration not stated) it was 17.1%; in that of `COC(=O)N1C(c2ccccc2)C1c1ccccc1` (configuration not stated), 17.3%.
Regarding `COC(=O)c1ccc2[se]c(CC3CCCCC3)c(I)c2c1`, the largest response in the series, negative = inhibition is -1.34%.
Same read-out and setting: the result for `CN(C)[C@@H]1C(=O)C(C(N)=O)=C(O)[C@@]2(O)C(=O)C3=C(O)c4c(O)cccc4[C@@](C)(O)C3CC12` (some centres not stated) reads -6.86%; that for `COc1ccccc1-c1[se]c2ccccc2c1I`, -3.36%.
Still for that read-out and setting: the result for `CCN(CC)c1nc(C)cc(OP(=S)(OC)OC)n1` reads 6.37%; that for `CN(c1ccccc1)c1ccc([N+](=O)[O-])c2nonc12`, -10.3%; that for `CCC(C)C(=O)O[C@@H]1C[C@@]2(C)C(c3ccoc3)OC(=O)CC23OC2(C)O[C@@]14[C@@]1(C)C(CC(=O)OC)C5(C)CC1(O)C(O)(C5OC(=O)C1(C)OC1C)C(OC(C)=O)[C@@]34O2` (some centres not stated), 3.31%.
The same measure, in the same setting: the result for `C[N+]12CN3CN(CN(C3)C1)C2` reads 12.8%.
Take `O=c1c2ccccc2nc(/C=C/c2ccco2)n1-c1ccccc1O`: the Potency was 10 µM (active).
On to `CC(=O)[O][Sn]([c]1ccccc1)([c]1ccccc1)[c]1ccccc1`, for which the Potency is 1.41 µM (active).
On to `O=C1NC(=O)C(CCc2ccccn2)(Cc2cccc(Cl)c2Cl)C(=O)N1c1ccc(Br)cc1` (configuration not stated), for which the largest response in the series, negative = inhibition is 4.65%.
Still for that read-out and setting: the result for `CC(C)c1ccc(O)c(CN2CCN(c3ccccc3)CC2)c1` reads 7.52%.
With `COc1ccc(N2C(=O)/C(=C/c3ccco3)C(=O)NC2=S)cc1`, the Potency was 11.2 µM (active).
Consider `CC(C)CN1CCN(Cc2ccccc2C(F)(F)F)CC1CCO` (configuration not stated), for which the largest response in the series, negative = inhibition was 6.48%.
The same measure, in the same setting: in the case of `CN1CCN(C(=O)O[C@@H]2c3nccnc3C(=O)N2c2ccc(Cl)cn2)CC1` it was -8.07%.
Take `BrC1C(Br)C(Br)C(Br)C(Br)C1Br` (configuration not stated): the Potency is 79.4 µM (active).
Regarding `CN(C)C[C@H]1CCCC[C@]1(O)c1cccc(O)c1`, the largest response in the series, negative = inhibition was 5.94%.
For the molecule `C[C@@H]1C[C@H]2CC[C@H](O2)[C@H](C)C(=O)O[C@@H](C)C[C@@H]2CC[C@@H](O2)[C@@H](C)C(=O)O[C@H](C)C[C@H]2CC[C@H](O2)[C@H](C)C(=O)O[C@@H](C)C[C@@H]2CC[C@@H](O2)[C@@H](C)C(=O)O1`, the largest response in the series, negative = inhibition was 6.1%.
In the case of `CC(=O)c1c(O)n(C2CCCCCC2)c(=O)[nH]c1=O`, the largest response in the series, negative = inhibition was 6.22%.
The same measure, in the same setting: in the case of `CCCCCCN=C(CC)c1c(O)n(CCCC)c(=O)[nH]c1=O` it was -9.2%.
Take `COc1ccc(C2Oc3c(I)c(OC)cc(OC)c3CC2O)cc1OC` (configuration not stated): the largest response in the series, negative = inhibition was -16.3%.
On the same count and under the same terms, in the case of `CC(=O)c1c(O)c(C)c(O)c(Cc2c(O)c3c(c(C(=O)/C=C\c4ccccc4)c2O)OC(C)(C)C=C3)c1O` it was -29.6%.
Turning to `COc1cc(Cn2c(N)c(C(=O)NCc3ccco3)c3nc4ccccc4nc32)cc(OC)c1OC`, the Potency is 56.2 µM (active).
Same read-out and setting: in the case of `Cc1nc2ccccn2c1P(=S)(N1CCCCC1)N1CCCCC1` it was 56.2 µM (active).
With `CC[N+](C)(CC)CCC[n+]1c(-c2ccccc2)c2cc(N)ccc2c2ccc(N)cc21`, the Potency is 28.2 µM (active) and 50.1 µM (active).
For `CC[C@]1(O)C(=O)OCc2c1cc1n(c2=O)Cc2cc3ccccc3nc2-1`, the largest response in the series, negative = inhibition was 6.01%.
Same read-out and setting: the result for `CC(Cc1cccs1)NCc1ccc(Cl)cc1` (configuration not stated) reads 26%.
On the same count and under the same terms, in the case of `O=C(N/N=C/c1c(O)n(C2CC2)c(=S)[nH]c1=O)c1ccccc1Cl` it was 9.37%; in that of `COc1ccc(CCn2c(O)c(C=NC3CC3)c(=O)[nH]c2=O)cc1OC`, 12.3%; in that of `Cc1cccc(-n2c(O)c(C=NC34CN5CN(CN(C5)C3)C4)c(=O)[nH]c2=O)c1`, 9.77%.
Regarding `CCOC(=O)c1c(N)n(Cc2ccccc2)c2nc3ccccc3nc12`, the largest response in the series, negative = inhibition was 13.5%.
On the same count and under the same terms, the result for `CCOC(=O)c1c(C)c(C(=O)N2CCC3(CC2)OCCO3)c(C)n1CC` reads -3.49%; that for `c1ccc2sc(C3CCCNC3)nc2c1` (configuration not stated), 9.62%.
`C=CCN(CC=C)C(=O)Nc1ccc(OCC)cc1`: the largest response in the series, negative = inhibition is 0.3%.
Still for that read-out and setting: in the case of `Fc1cccc(F)c1CN1CCN(Cc2c(F)cccc2F)CC1` it was 16%.
